Where “and” joins values, the source holds several entries; their conditions need not be identical. Identical values can stand only once. The whole screen tested about 5,500 compounds, of which about 2,000 (36%) were called active. Another 18% or so got no clear call; they are omitted. No stated cut-off is given here; in the data, active means normalized growth mostly below about 0.91 (no sharp cut-off); inconclusive means no clear call, values can overlap the other calls; inactive means mostly above about 0.92. Some of the results follow.
Experiment: chemical genetic growth profiling, strain panel (AID 1159580);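 further: tested at 20 µM; growth read once vehicle control cultures reached saturation at 30 °C; 1 = growth at the plate median or of vehicle wells; lower values mean less growth of the strain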
Details: growth OD
[1] = S. cerevisiae deletion strains, locus YDL101C, strain DUN1, hits give low values
[2] = S. cerevisiae deletion strains, locus YGR052W, strain FMP48, hits give low values
[3] = S. cerevisiae deletion strains, locus YHR030C, strain SLT2, hits give low values
[4] = S. cerevisiae deletion strains, locus YHR079C, strain IRE1, hits give low values
[5] = S. cerevisiae deletion strains, locus YHR082C, strain KSP1, hits give low values
[6] = S. cerevisiae deletion strains, locus YJL095W, strain BCK1, hits give low values
[7] = S. cerevisiae deletion strains, locus YJR066W, strain TOR1, hits give low values
[8] = S. cerevisiae deletion strains, locus YKL203C, strain TOR2, hits give low values
[9] = S. cerevisiae deletion strains, locus YLR113W, strain HOG1, hits give low values
[10] = S. cerevisiae deletion strains, locus YNL183C, strain NPR1, hits give low values
[11] = S. cerevisiae deletion strains, locus YNL207W, strain RIO2, hits give low values
[12] = S. cerevisiae deletion strains, locus YOR119C, strain RIO1, hits give low values
[13] = S. cerevisiae deletion strains, locus YOR231W, strain MKK1, hits give low values
[14] = S. cerevisiae deletion strains, locus YPL256C, strain CLN2, hits give low values
[15] = S. cerevisiae deletion strains, locus YAL013W, strain DEP1, hits give low values
[16] = S. cerevisiae deletion strains, locus YBR229C, strain ROT2, hits give low values
[17] = S. cerevisiae deletion strains, locus YDR150W, strain NUM1, hits give low values
[18] = S. cerevisiae deletion strains, locus YEL061C, strain CIN8, hits give low values
[19] = S. cerevisiae deletion strains, locus YGR078C, strain PAC10, hits give low values
[20] = S. cerevisiae deletion strains, locus YHR087W, strain rtc3, hits give low values
[21] = S. cerevisiae deletion strains, locus YJL187C, strain SWE1, hits give low values
[22] = S. cerevisiae deletion strains, locus YJR043C, strain POL32, hits give low values
[23] = S. cerevisiae deletion strains, locus YJR075W, strain HOC1, hits give low values
[24] = S. cerevisiae deletion strains, locus YLR039C, strain RIC1, hits give low values
[25] = S. cerevisiae deletion strains, locus YLR058C, strain SHM2 (second series), hits give low values
[26] = S. cerevisiae deletion strains, locus YLR085C, strain ARP6, hits give low values
[27] = S. cerevisiae deletion strains, locus YLR262C, strain YPT6, hits give low values
[28] = S. cerevisiae deletion strains, locus YML094W, strain GIM5, hits give low values
[29] = S. cerevisiae deletion strains, locus YMR219W, strain ESC1, hits give low values
[30] = S. cerevisiae deletion strains, locus YMR263W, strain SAP30, hits give low values
[31] = S. cerevisiae deletion strains, locus YNL153C, strain GIM3, hits give low values
[32] = S. cerevisiae deletion strains, locus YNL298W, strain CLA4 (second series), hits give low values
[33] = S. cerevisiae deletion strains, locus YNL322C, strain KRE1, hits give low values
[34] = S. cerevisiae deletion strains, locus YNR030W, strain Alg12, hits give low values
[35] = S. cerevisiae deletion strains, locus YOL006C, strain TOP1, hits give low values
[36] = S. cerevisiae deletion strains, locus YPL055C, strain LGE1, hits give low values
[37] = S. cerevisiae deletion strains, locus YPL241C, strain CIN2, hits give low values
[38] = S. cerevisiae deletion strains, locus YPR135W, strain CTF4, hits give low values

Measured: normalized growth

N#Cc1ccc(Oc2sccc2[N+](=O)[O-])cc1
inactive: S. cerevisiae deletion strains, locus YAR019C, strain CDC15, hits give low values 0.937 | S. cerevisiae deletion strains, locus YBL105C, strain PKC1, hits give low values 0.978 | S. cerevisiae deletion strains, locus YBR135W, strain CKS1, hits give low values 0.946 | S. cerevisiae deletion strains, locus YBR136W, strain MEC1, hits give low values 0.971 | S. cerevisiae deletion strains, locus YBR160W, strain CDC28, hits give low values 0.992 | S. cerevisiae deletion strains, locus YDL017W, strain CDC7, hits give low values 0.985 | S. cerevisiae deletion strains, locus YDL028C, strain MPS1, hits give low values 0.978 | [1] 0.959 | S. cerevisiae deletion strains, locus YDL108W, strain KIN28, hits give low values 0.97 | S. cerevisiae deletion strains, locus YDL132W, strain cdc53, hits give low values 0.942 | S. cerevisiae deletion strains, locus YDL214C, strain PRR2, hits give low values 0.901 | S. cerevisiae deletion strains, locus YDR052C, strain DBF4, hits give low values 0.975 | S. cerevisiae deletion strains, locus YDR054C, strain cdc34, hits give low values 0.907 | S. cerevisiae deletion strains, locus YDR226W, strain ADK1, hits give low values 0.98 | S. cerevisiae deletion strains, locus YDR477W, strain SNF1, hits give low values 0.888 | S. cerevisiae deletion strains, locus YER123W, strain YCK3, hits give low values 0.748 | S. cerevisiae deletion strains, locus YER133W, strain GLC7, hits give low values 0.847 | S. cerevisiae deletion strains, locus YFL009W, strain cdc4, hits give low values 0.908 | S. cerevisiae deletion strains, locus YFL029C, strain CAK1, hits give low values 0.907 | S. cerevisiae deletion strains, locus YFR003C, strain YPI1, hits give low values 0.975 | S. cerevisiae deletion strains, locus YFR019W, strain FAB1, hits give low values 0.924 | S. cerevisiae deletion strains, locus YFR028C, strain CDC14, hits give low values 0.953 | S. cerevisiae deletion strains, locus YGR040W, strain KSS1, hits give low values 0.867 | [2] 0.879 | S. cerevisiae deletion strains, locus YGR092W, strain DBF2, hits give low values 0.769 | [3] 0.942 | [4] 0.955 | [5] 0.934 | S. cerevisiae deletion strains, locus YHR205W, strain SCH9, hits give low values 0.894 | S. cerevisiae deletion strains, locus YIL147C, strain SLN1, hits give low values 0.969 | [6] 0.825 | S. cerevisiae deletion strains, locus YJL128C, strain PBS2, hits give low values 0.923 | S. cerevisiae deletion strains, locus YJL157C, strain FAR1, hits give low values 0.883 | S. cerevisiae deletion strains, locus YJR016C, strain ILV3, hits give low values 0.946 | S. cerevisiae deletion strains, locus YJR066W, strain TOR1 (second series), hits give low values 0.821 | [7] 0.907 | S. cerevisiae deletion strains, locus YKL048C, strain ELM1, hits give low values 0.95 | S. cerevisiae deletion strains, locus YKL067W, strain YNK1, hits give low values 0.895 | S. cerevisiae deletion strains, locus YKL101W, strain HSL1, hits give low values 0.927 | S. cerevisiae deletion strains, locus YKL193C, strain SDS22, hits give low values 0.941 | [8] 0.911 | S. cerevisiae deletion strains, locus YLR133W, strain CKI1, hits give low values 0.933 | S. cerevisiae deletion strains, locus YLR403W, strain SFP1, hits give low values 0.863 | S. cerevisiae deletion strains, locus YML070W, strain DAK1, hits give low values 0.869 | S. cerevisiae deletion strains, locus YMR001C, strain CDC5, hits give low values 0.935 | S. cerevisiae deletion strains, locus YMR205C, strain PFK2 (second series), hits give low values 0.899 | S. cerevisiae deletion strains, locus YMR277W, strain FCP1, hits give low values 0.92 | S. cerevisiae deletion strains, locus YNL006W, strain LST8, hits give low values 0.932 | S. cerevisiae deletion strains, locus YNL020C, strain ARK1, hits give low values 0.934 | S. cerevisiae deletion strains, locus YNL161W, strain CBK1, hits give low values 0.956 | [10] 0.856 | [11] 0.956 | S. cerevisiae deletion strains, locus YNL222W, strain SSU72, hits give low values 0.957 | S. cerevisiae deletion strains, locus YNL307C, strain MCK1 (second series), hits give low values 0.918 | S. cerevisiae deletion strains, locus YOL078W, strain AVO1, hits give low values 0.914 | S. cerevisiae deletion strains, locus YOL136C, strain PFK27, hits give low values 0.901 | S. cerevisiae deletion strains, locus YOR061W, strain CKA2, hits give low values 0.886 | [12] 0.925 | [13] 0.837 | S. cerevisiae deletion strains, locus YOR329C, strain SCD5, hits give low values 0.977 | S. cerevisiae deletion strains, locus YPL031C, strain PHO85, hits give low values 0.876 | S. cerevisiae deletion strains, locus YPL153C, strain RAD53, hits give low values 0.866 | S. cerevisiae deletion strains, locus YPL204W, strain HRR25, hits give low values 0.872 | S. cerevisiae deletion strains, locus YPL209C, strain IPL1, hits give low values 0.98 | [14] 1.05 | S. cerevisiae deletion strains, locus YPR025C, strain CCL1, hits give low values 0.971 | S. cerevisiae deletion strains, locus YPR106W, strain ISR1, hits give low values 0.96 | S. cerevisiae deletion strains, locus YPR111W, strain DBF20, hits give low values 0.993 | S. cerevisiae deletion strains, strain NNK1, hits give low values 0.971 | S. cerevisiae deletion strains, strain TSCII, hits give low values 0.921
active: [9] 0.76

CCOC(=O)c1ccc(Oc2sccc2[N+](=O)[O-])cc1
active: [15] 0.796 | [16] 0.817 | [1] 0.77 | [18] 0.442 | [19] 0.811 | [3] 0.167 and 0.769 | [4] 0.852 | [20] 0.848 | [22] 0.81 | [23] 0.719 | S. cerevisiae deletion strains, locus YKL190W, strain CNB1, hits give low values 0.0675 | [8] 0.849 | [24] 0.239 | [25] 0.928 | [26] 0.143 | [27] 0.407 | [28] 0.747 | [29] 0.848 | [30] 0.867 | [31] 0.849 | [32] 0.241 | [33] 0.931 | [34] 0.341 | [35] 0.102 | [37] 0.446 | [14] 0.734 | [38] 0.211 | S. cerevisiae strains, strain wild type, hits give low values 0.0898
inactive: [17] 0.866 | [2] 0.872 | [5] 0.878 | [6] 0.772 | [21] 1.02 | [7] 0.876 | S. cerevisiae deletion strains, locus YKL171W, strain NNK1, hits give low values 0.854 | [9] 0.735 | [10] 0.864 | [11] 0.862 | [12] 0.86 | [13] 0.869 | [36] 0.84

CCOC(=O)c1ccc(Oc2ccc(Cl)cc2Cl)c([N+](=O)[O-])c1
inactive: [15] 1 | [16] 0.993 | [1] 0.992 | [17] 1.01 | [18] 0.959 | [19] 1.01 | [3] 0.883 | [20] 0.998 | [21] 0.99 | [22] 0.996 | [23] 0.968 | [24] 1 | [25] 0.99 | [26] 0.92 | [27] 1.01 | [28] 0.975 | [29] 0.997 | [30] 0.996 | S. cerevisiae deletion strains, locus YNL128W, strain TEP1, hits give low values 0.987 | [31] 0.998 | [32] 0.961 | [33] 1 | [34] 0.959 | [35] 0.81 | [36] 0.961 | [37] 0.958 | [38] 0.918
